Bioassay records from PubChem BioAssay.
Only some compounds are listed: those with a hit (about 21% of all), similar ones and a draw of the others.
Pf growth 96h: inhibits malaria parasite growth, 96 h | P. falciparum luciferase reporter growth, 96 h | Potency, µM (titrated, usually from 28.7 µM), for the others: at the top dose activity change, negative = inhibition, most hits filed as inhibitors | 6.9% of 320,000 active; active = well fitted inhibition curve with a large enough effect; inconclusive = small, poorly fitted or top-dose-only effect, or another doubt; inactive = no such curve, though single readings can be large or run the other way; also: potency is read from the fitted curve at half-maximal effect; % is scaled to controls: 0 for no effect and ±100 for the full control effect
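Parasite growth measured via integrated firefly luciferase reporter in P. falciparum. Infected erythrocytes at 2% hematocrit, 0.05% parasitemia final were treated 96 hours at 37 C under 5% CO2, and luminescence was read.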
Pf growth 48h: P. falciparum growth inhibition at 48 hours (one generation). 5.9% of 310,000 active. AID 504832. Potency, µM (top dose mostly 28.7 µM), for the others: top-dose activity change, negative = inhibition, most hits filed as inhibitors. P. falciparum luciferase growth in erythrocytes, 48 h; active = well fitted inhibition curve with a large enough effect; inconclusive = small, poorly fitted or top-dose-only effect, or another doubt; inactive = no such curve, though single readings can be large or run the other way; also: potency is read from the fitted curve at half-maximal effect; % is scaled to controls: 0 for no effect and ±100 for the full control effect
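Luciferase-expressing parasites in RBCs, 2% Hct / 0.1% parasitemia final; RPMI 1640 + 0.5% Albumax; 37 C, 5% CO2, one generation; luminescence read-out, lower signal = inhibition.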
SARS PLpro yeast: SARS-CoV PLP inhibition in yeast; AID 485353; Potency, µM (top dose mostly 32.9 µM), inactives show top-dose activity, positive = growth rescue, usual class: activators; 0.19% of 330,000 active; S. cerevisiae expressing SARS-CoV PLpro, growth rescue; also: potency is read from the fitted curve at half-maximal effect; 0% is about no effect; nearly all actives have a fitted effect of over 55% in size
NS1 inh: inhibitors of influenza NS1 protein function; Potency, µM (doses to about 46.1 µM), without a hit: at the highest dose activity, positive = more growth; 0.4% of 270,000 active; also: potency is read from the fitted curve at half-maximal effect; actives are rising curves; nearly all actives have a fitted effect of over 50% in size
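S. cerevisiae expressing influenza A NS1, grown in glucose, washed, then diluted 1:100 into pH 6.0 -URA galactose medium with 23 nl compound. Growth recovery read as OD600; NS1-free strain serves as control.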
Shiga toxin inh: Shiga toxin inhibition; Vero cells, Shiga toxin protein synthesis inhibition reporter; inhibition, % at 38.7 µM; 9.2% of 290,000 active; AID 2315; in the data active = inhibition mostly above about 28%, no sharp cut-off; inactive = mostly below about 43%; also: 0% is about no effect
Cycloheximide cs: counter-screen for Shiga toxin inhibitors: cycloheximide protein synthesis inhibition | cell reporter, cycloheximide protein synthesis inhibition counterscreen | max response, % | 12% of 300,000 active; in the data active = max response mostly above about 13%, no sharp cut-off; inactive = mostly below about 14%; also: read at 38.3 µM for the half of the compounds with a filed dose; 0% is about no effect
* = called active by the depositor; ? = inconclusive; . = not tested or not shown; + = active, no number; [ ] = remark or other dose. Unless noted, calls follow the shape of the full dose curve.

SMILES	Pf growth 96h	Pf growth 48h	SARS PLpro yeast	NS1 inh	Shiga toxin inh	Cycloheximide cs
CN1CCc2c(c3ccccc3n2Cc2ccccc2)C1	?	-7.0%[12.8 µM]	-6.9%	-7.3%	-3.8	-2.4
Cc1cc(NC(=O)CSc2nc3c(C)c(C)ccc3cc2C)no1	-11.9%	?	0.3%	-4.9%	24.1	-3.0
CCN(CC)CCNC(=O)c1ccc(NC(=O)c2cccc(S(=O)(=O)N3c4ccccc4CC3C)c2)cc1 (configuration not stated)	-25.1%	15.8%	-4.6%	-6.4%	-22.3	-2.0
COc1ccc(-c2noc(C3CCCN(C(=O)c4ccccc4OC)C3)n2)cc1 (configuration not stated)	?	-13.3%	-0.3%	4.1%	13.5	15.1
Cc1ccc(Cn2c3ccccc3c3cn[nH]c(=O)c32)cc1	-1.3%	-7.9%	-5.9%	-12.9%	12.4	-1.1
O=S(=O)(Nc1ccc2c(c1)nc1n2CCN(Cc2ccccc2)C1)c1ccccc1	38.8%	66.2%	0.3%	5.5%	111.5*	116.7*
CCOC(=O)c1cnc(-n2nc(C)cc2C)nc1Nc1ccc(C)cc1	?	?	2.7%	15.7%	5.5	8.0
CCC1=NN(C(=O)c2ccc(Cl)cc2)C(O)(c2ccc(C)cc2)C1 (configuration not stated)	-57.4%	-22.0%	-5.8%	4.5%	45.1*	18.3*
Cc1ccc2nc(/C(C#N)=C\c3ccc(N4CCOCC4)o3)[nH]c2c1	?	31.9%	2.7%	?	46.6*	46.4*
COc1ccc(NC(=O)c2ccc3ccccc3c2)cc1	?	286.8%	1.2%	5.4%	.	36.7*
CS(=O)(=O)c1ccc(Cl)c(NC(=O)CSc2nc3ccccc3c(=O)n2Cc2ccco2)c1	-15.6%	10.0%	-1.2%	.	.	.
CCN(CC(=O)Nc1cccc(S(=O)(=O)N(C)c2ccccc2)c1)Cc1cccs1	?	?	-10.0%	.	.	.
CCNc1nc(NCC)n2c(SCC(=O)NC34CC5CC(CC(C5)C3)C4)nnc2n1	?	?	-11.4%	-4.3%	-11.8	-3.0
Cc1ccc(NC(=O)CSCC(=O)N(C)Cc2ccc(Cl)c(Cl)c2)cc1	?	?	-8.2%	.	.	.
Cc1ccc(O)c(C(=O)c2cc(C#N)c(=O)n(Cc3ccccc3)c2)c1	6.8%	-12.0%	3.9%	.	30.2	6.9
Cc1ccc(O)c(C(=O)c2cc(C(=O)NCCc3ccccc3)c(=O)n(CCc3ccccc3)c2)c1	1.47µM*	1.85µM*	5.3%	20.5%	-6.4	-2.3
O=C(NCc1nc2ccccc2[nH]1)C1=C[C@H](c2csc3ccccc23)C[C@H](OCc2ccc(CO)cc2)O1	14.7µM*	11.7µM*	4.5%	?	3.0	-3.1
COc1cc(OC)c(-c2nnc(-c3ccc(OC)c(OC)c3OC)o2)cc1OC	-26.2%	?	-6.2%	15.8%	-10.7	-1.3
Cc1ccc(S(=O)(=O)N2CCCCC2)cc1NC(=O)C1=NN(c2ccccc2)C(=O)CC1	?	?	-1.7%	.	.	.
O=C(c1cccnc1)N1CCN(c2ccc3ccccc3n2)CC1	?	-4.5%	5.5%	.	-0.5	5.8
O=C(C1=C[C@@H](C2CCCCC2)C[C@@H](OCc2ccc(CO)cc2)O1)N1CCN(Cc2ccc3c(c2)OCO3)CC1	13.1µM*	4.65µM*	-4.4%	-38.7%	-15.1	-3.3
O=C(NCCc1ccccc1)C(=O)Nc1ccc2c(c1)OCCO2	?	113.0%	-3.8%	.	74.0*	27.4*
Cc1ccc(-c2ccc(=O)n(CCC(=O)N3CCC4(CC3)OCCO4)n2)cc1	?	30.1%	-2.3%	.	138.1*	46.5*
COc1cc(NC(=O)CCC(=O)c2cccs2)cc(OC)c1	?	17.0%	-0.6%	4.5%	-14.9	6.5
COc1ccccc1/C=C/C(=O)Nc1cccc(C(C)=O)c1	-0.5%	14.8%	-1.0%	-6.8%	65.3*	44.5*
SMILES	Pf growth 96h	Pf growth 48h	SARS PLpro yeast	NS1 inh	Shiga toxin inh	Cycloheximide cs
O=C(NCc1cccs1)Nc1ccc(Cl)cc1	29.2%	122.7%	3.2%	-4.9%	60.8*	45.4*
OCCNCCCCOc1ccc(OCc2ccccc2)cc1	29.0%	-18.7%	-6.3%	0.3%	85.8*	33.6*
CCOc1ccccc1Nc1nc(-c2sc(NC(=O)c3cccc(Cl)c3)nc2C)cs1	4.65µM*	6.57µM*	-1.5%	-0.5%	48.7	13.3
CCN(CC)CC(=O)Nc1sc(C)cc1C(=O)c1ccccc1	-12.3%	3.29µM*	7.6%	-3.9%	2.7	4.7
O=C(COC(=O)CCOc1ccccc1)Nc1ccc(Cl)cn1	-7.4%[5.75 µM]	-22.3%	1.8%	2.6%	13.5	-3.4
COc1ccc(COC(=O)C2CCN(S(=O)(=O)c3ccc(OC)c(OC)c3)CC2)cc1	?	?	12.5%	.	.	.
CCC(CC)C(=O)Nc1ccc(-c2cn3cccnc3n2)cc1	364.1%	22.2%	6.0%	3.3%	30.8*	13.8*
CN(C)C(=O)c1ccc(-c2nnc(NCc3ccccc3)c3ccccc23)cc1	2.94µM*	13.1µM*	?	-3.7%	-7.2	-8.1
O=C1CCc2cc(S(=O)(=O)Nc3ccc(F)cc3)ccc2N1	44.6%	25.5%	1.9%	.	.	.
Cc1cccc(NC(=O)c2ccc([N+](=O)[O-])s2)n1	8.28µM*	?	-10.3%	-27.0%	61.4*	60.6*
CCCCn1c2c(c(=O)n(C)c1=O)C(c1ccc(OC)cc1)N1CCCCCC1=N2 (configuration not stated)	7.38µM*	?	-3.2%	-34.5%	-13.0	-3.7
O=C(c1ccco1)N1CCCC(c2nc(-c3ccc(S(=O)(=O)NCc4ccccc4)cc3)no2)C1 (configuration not stated)	44.1%	?	14.9%	3.0%	+	9.9
COc1ccc(S(=O)(=O)N2c3cc(C)ccc3OCC2C(C)(C)C)cc1 (configuration not stated)	?	?	-30.0%	-34.8%	-16.9	-1.7
O=c1cc2oc3cc(O)c(O)cc3c(-c3ccccc3[N+](=O)[O-])c-2cc1O	96.2%	?	?	11.4%	-0.7	-7.6
CCc1ccc(NC(=S)Nc2cccc3cnccc23)cc1	?	?	-13.3%	.	65.5*	35.7*
COc1ccc(NC(=O)CSCC(=O)N(C)Cc2ccc(Cl)c(Cl)c2)cc1	?	13.1µM*	-18.9%	.	.	.
COc1ccc(NC(=O)CCC(=O)c2cccs2)c(OC)c1	-5.0%	11.9%	0.5%	2.9%	77.0*	30.6*
CC/C(=N\Nc1ccc([N+](=O)[O-])cc1[N+](=O)[O-])c1ccc(O)cc1	40.1%	-17.8%	-0.2%	-8.0%	2.6	-3.0
COc1ccc(OC)c(C(c2nnnn2Cc2ccco2)N2CCN(C)CC2)c1 (configuration not stated)	?	2.9%	0.3%	-0.3%	3.3	-2.9
CN(CCCNC(=O)c1cc2c(Cl)nc3ccccc3c2s1)Cc1ccccc1	?	3.29µM*	-3.0%	.	-8.1	-0.5
